“And” between values parts separate entries of the source, which are not always exact repeats. Identical values can stand only once. In all, about 5,500 compounds went through this assay and about 2,000 (36%) were called active. Not shown: some 18% with an inconclusive outcome. Rule as the data show it: active = normalized growth mostly below about 0.91 (no sharp cut-off); inconclusive = no clear call, values can overlap the other calls; inactive = mostly above about 0.92. This is one part of the list.
Experiment: chemical genetic growth profiling, strain panel (AID 1159580);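 also: tested at 20 µM; growth read once vehicle control cultures reached saturation at 30 °C; 1 = growth at the plate median or of vehicle wells; lower values mean less growth of the strain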
Conditions: S. cerevisiae deletion strains, growth OD

Measured: normalized growth

CCC(=O)O[C@H]1CCC2C3CCC4=CC(=O)CC[C@]4(C)C3CC[C@@]21C (some centres not stated)
0.889 (active) and 0.906 (inactive): locus YHR030C, strain SLT2, stronger effect = lower value
0.724 (active) and 0.95 (inactive): locus YJL095W, strain BCK1, stronger effect = lower value
active: locus YAL013W, strain DEP1, stronger effect = lower value 0.792 | locus YAL030W, strain snc1, stronger effect = lower value 0.924 | locus YBL061C, strain skt5, stronger effect = lower value 0.866 | locus YBR009C, strain hhf1, stronger effect = lower value 0.883 | locus YBR021W, strain FUR4, stronger effect = lower value 0.782 | locus YBR023C, strain chs3, stronger effect = lower value 0.868 | locus YCL011C, strain gbp2, stronger effect = lower value 0.843 | locus YCL016C, strain dcc1, stronger effect = lower value 0.905 | locus YCL029C, strain bik1, stronger effect = lower value 0.857 | locus YDL074C, strain BRE1, stronger effect = lower value 0.76 | locus YDR137W, strain rgp1, stronger effect = lower value 0.689 | locus YDR159W, strain sac3, stronger effect = lower value 0.796 | locus YDR162C, strain NBP2, stronger effect = lower value 0.808 | locus YDR318W, strain mcm21, stronger effect = lower value 0.901 | locus YDR392W, strain spt3, stronger effect = lower value 0.213 | locus YDR502C, strain sam2, stronger effect = lower value 0.919 | locus YER016W, strain bim1, stronger effect = lower value 0.879 | locus YER155C, strain BEM2 (second series), stronger effect = lower value 0.777 | locus YER155C, strain BEM2, stronger effect = lower value 0.873 | locus YGL086W, strain mad1, stronger effect = lower value 0.873 | locus YGL173C, strain kem1, stronger effect = lower value 0.887 | locus YGL253W, strain hxk2, stronger effect = lower value 0.872 | locus YHR142W, strain chs7, stronger effect = lower value 0.737 | locus YJL095W, strain BCK1 (second series), stronger effect = lower value 0.77 | locus YJL129C, strain trk1, stronger effect = lower value 0.781 | locus YJL164C, strain tpk1, stronger effect = lower value 0.893 | locus YJL166W, strain qcr8, stronger effect = lower value 0.865 | locus YJL187C, strain SWE1, stronger effect = lower value 0.907
inactive: locus YAL021C, strain ccr4, stronger effect = lower value 0.979 | locus YAL026C, strain drs2, stronger effect = lower value 0.959 | locus YBR171W, strain sec66, stronger effect = lower value 0.925 | locus YBR229C, strain ROT2, stronger effect = lower value 0.969 | locus YBR231C, strain swc5, stronger effect = lower value 0.952 | locus YBR279W, strain paf1, stronger effect = lower value 0.959 | locus YCL069W, strain vba3, stronger effect = lower value 0.962 | locus YCR088W, strain abp1, stronger effect = lower value 0.957 | locus YDL005C, strain med2, stronger effect = lower value 0.949 | locus YDL035C, strain GPR1, stronger effect = lower value 0.892 | locus YDL040C, strain nat1, stronger effect = lower value 0.946 | locus YDL101C, strain DUN1, stronger effect = lower value 0.95 | locus YDL185W, strain tfp1, stronger effect = lower value 1 | locus YDL192W, strain arf1, stronger effect = lower value 0.985 | locus YDR001C, strain nth1, stronger effect = lower value 0.962 | locus YDR069C, strain doa4, stronger effect = lower value 0.924 | locus YDR101C, strain arx1, stronger effect = lower value 0.957 | locus YDR195W, strain ref2 0.993 | locus YDR297W, strain sur2, stronger effect = lower value 0.968 | locus YDR334W, strain swr1, stronger effect = lower value 0.952 | locus YDR335W, strain msn5, stronger effect = lower value 0.934 | locus YDR388W, stronger effect = lower value 0.981 | locus YEL003W, strain gim4, stronger effect = lower value 0.943 | locus YEL037C, strain rad23, stronger effect = lower value 0.96 | locus YEL061C, strain CIN8 (second series), stronger effect = lower value 0.968 | locus YEL061C, strain CIN8, stronger effect = lower value 0.933 | locus YER015W, strain faa2, stronger effect = lower value 0.954 | locus YER110C, stronger effect = lower value 0.998 | locus YER111C, strain swi4, stronger effect = lower value 0.928 | locus YER167W, strain BCK2, stronger effect = lower value 0.909 | locus YFR010W, strain ubp6, stronger effect = lower value 0.992 | locus YGL078C, strain dbp3, stronger effect = lower value 0.984 | locus YGL167C, strain pmr1, stronger effect = lower value 0.928 | locus YGL227W, strain vid30, stronger effect = lower value 0.949 | locus YGL240W, strain doc1, stronger effect = lower value 0.928 | locus YGL248W, strain PDE1, stronger effect = lower value 0.916 | locus YGR135W, strain pre9, stronger effect = lower value 0.969 | locus YGR229C, strain SMI1, stronger effect = lower value 0.821 | locus YGR252W, strain gcn5, stronger effect = lower value 0.872 | locus YHR013C, strain ard1, stronger effect = lower value 1.02 | locus YHR027C, strain rpn1, stronger effect = lower value 0.967 | locus YHR079C, strain IRE1 (second series), stronger effect = lower value 0.981 | locus YHR079C, strain IRE1, stronger effect = lower value 0.896 | locus YHR094C, strain hxt1, stronger effect = lower value 0.982 | locus YHR129C, strain ARP1, stronger effect = lower value 0.943 | locus YHR200W, strain rpn10, stronger effect = lower value 0.943 | locus YIL066C, strain RNR3, stronger effect = lower value 0.878 | locus YIL073C, strain SPO22, stronger effect = lower value 0.807 | locus YIL125W, strain kgd1, stronger effect = lower value 0.975 | locus YIR030C, strain dcg1, stronger effect = lower value 0.991 | locus YJL092W, strain hpr5, stronger effect = lower value 0.929 | locus YJL115W, strain asf1, stronger effect = lower value 0.945 | locus YJL134W, strain LCB3, stronger effect = lower value 0.978 | locus YJL154C, strain vps35, stronger effect = lower value 0.943 | locus YJL168C, strain set2, stronger effect = lower value 0.983 | locus YJL187C, strain SWE1 (second series), stronger effect = lower value 0.951 | locus YJR043C, strain POL32, stronger effect = lower value 0.928
